Screening data (PubChem BioAssay)
The list is not random: actives were taken first. Their share in the collection is about 3.4%.
HTT aggregate: mutant huntingtin aggregation inhibition | PC12 HttQ103-GFP aggregates, Acumen cytometry, 40 h | Potency, µM (doses to about 46.1 µM), inactives show top-dose activity change, negative = inhibition, most hits filed as inhibitors | 220,000 tested, 1.1% active | AID 1688; further: potency means the concentration at half of the fitted maximal effect; on the % scale 0 is the no-effect control and ±100 the full control effect; nearly all actives have a fitted effect of over 60% in size
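PC12/HTTQ103-GFP, ecdysone-inducible; teb 100 nM; cpd qHTS titration; GFP aggregates read on laser cytometer, Ex 488/Em 500-530 nm.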
NPSR antag: antagonists of human neuropeptide S receptor cAMP signaling | Potency, µM (highest dose often 38.3 µM), inactives show at the highest dose activity change, negative = inhibition, actives largely listed as inhibitors | AID 1461 | 220,000 tested, 1% active | CHO-NPSR cells, cAMP TR-FRET, antagonist mode | Q6W5P4; further: potency means the concentration at half of the fitted maximal effect; on the % scale 0 is the no-effect control and ±100 the full control effect; nearly all actives have a fitted effect of over 50% in size
Target sequence (Q6W5P4 whole entry, looked up): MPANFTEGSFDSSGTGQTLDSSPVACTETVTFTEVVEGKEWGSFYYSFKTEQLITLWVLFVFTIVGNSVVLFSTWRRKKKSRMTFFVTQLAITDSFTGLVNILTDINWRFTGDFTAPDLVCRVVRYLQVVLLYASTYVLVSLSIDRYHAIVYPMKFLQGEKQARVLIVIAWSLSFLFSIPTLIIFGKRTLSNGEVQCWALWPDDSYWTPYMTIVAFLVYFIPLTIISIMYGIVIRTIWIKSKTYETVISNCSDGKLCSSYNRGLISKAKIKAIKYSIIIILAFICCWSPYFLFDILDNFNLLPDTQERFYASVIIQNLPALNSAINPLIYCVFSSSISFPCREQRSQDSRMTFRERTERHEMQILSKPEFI
IMPase Li cell: cell-permeable IMPase inhibitors with lithium potentiation; CHO-M1 cells, IP1 TR-FRET (IP-One), carbachol + lithium; Potency, µM (highest dose often 59.4 µM), without a hit: at the highest dose activity, negative = IMPase inhibition, actives largely listed as inhibitors; 210,000 tested, 0.35% active;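 further: IP1 builds up when IMPase is blocked and the TR-FRET signal falls; potency means the concentration at half of the fitted maximal effect; plate controls were basal vehicle for no effect and high inhibitor control for full effect; nearly all actives have a fitted effect of over 50% in size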
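CHO cells stably expressing M1 receptor (2000/well, cultured 16–30 h) treated 30 min at 37C with compound plus low lithium. Cytosolic IP1 by TR-FRET (665/620 ratio and 620 channel) after 10 min lysis; AC50 by Hill fit.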
HTT ATP protect: Huntington cell model cytoprotection by ATP luminescence. Potency, µM (series often up to 56.4 µM), for inactives: cytoprotection (ATP increase), actives largely listed as activators. 230,000 tested, 0.14% active. PC12 HTT-Q103 induced, cytoprotection, ATP luminescence, 40 h. AID 1471; further: potency means the concentration at half of the fitted maximal effect; % of control where 0% means no effect; nearly all actives have a fitted effect of over 45% in size
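PC12 cells with ecdysone-inducible HTT exon 1 Q103-GFP, induced with 100 nM tebufenozide and co-treated with library compounds in a dose series (1536-well, 1500 cells/well). Cytoprotection read as ATP content by ATPlite luminescence.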
IMPase cell inh: membrane-permeable compound that blocks inositol monophosphatase | P97697 | CHO-M1 cells, IP1 accumulation, HTRF TR-FRET ratio | inhibition (IP1 accumulation), % at 46.1 µM | 120,000 tested, under 10 active | AID 901; active means well fitted curve in the direction sought with a large enough effect in the signal ratio, not every such curve was filed as active; inconclusive means small, poorly fitted or top-dose-only effect, or a change in a side signal; inactive means no such curve, though single readings can be large or run the other way; the % refers to the signal ratio;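 further: cells stimulated with carbachol in lithium chloride buffer; plate controls were DMSO basal wells for no effect and reference inhibitor wells for full effect; higher means more IMPase inhibition seen as more IP1 and lower FRET ratio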
Target sequence (P97697 whole entry, looked up): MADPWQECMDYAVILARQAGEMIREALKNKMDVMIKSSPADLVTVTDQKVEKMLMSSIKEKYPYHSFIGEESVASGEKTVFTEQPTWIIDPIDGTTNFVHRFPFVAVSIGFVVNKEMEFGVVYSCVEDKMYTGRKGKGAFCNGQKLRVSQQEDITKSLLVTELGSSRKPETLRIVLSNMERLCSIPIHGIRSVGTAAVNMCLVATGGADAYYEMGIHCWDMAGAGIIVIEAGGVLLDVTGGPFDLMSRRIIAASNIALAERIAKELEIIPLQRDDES
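CHO-M1 cells (CHO stably expressing M1 receptor), compound up to 46 uM final, stimulated with carbachol (50 uM as added) in buffer with 50mM LiCl, pH 7.4, 30 min at 37C. Cytosolic IP1 read by TR-FRET; AC50 from Hill fits.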
PNC assembly inh: blocks assembly of the perinucleolar compartment; PC3M PTB-GFP, PNC prevalence imaging, 16 h; stronger effect = lower value; activity change (PNC), negative = inhibition, % at 10 µM; 140,000 tested, 3.1% active; AID 2417;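 active means readout at or below -70, meaning at least 70% loss of cells showing the perinucleolar compartment, a nuclear body marking cancer cells; inconclusive means readout between -30 and a set limit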;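 further: plate controls were DMSO wells for no effect and camptothecin positive control wells for full effect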
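Read-out is percentage of cells bearing a perinucleolar compartment, from automated 20x imaging of fixed, Hoechst-stained PC3M PTB-GFP cells. Cells were seeded 4 h, then exposed 16 h to compound (23 nl of library stock) in duplicate plates.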
* hit, by the source's call; ? = inconclusive; . = not tested or not shown; [ ] = another dose, or the depositor's remark. Unless noted, the call rests on the fitted dose curve; in most records, active means well fitted curve in the direction sought with a large enough effect; inconclusive means small, poorly fitted or top-dose-only effect, or another doubt; inactive means no such curve, though single readings can be large; an effect the other way counts as inactive or inconclusive.

SMILES | HTT aggregate | NPSR antag | IMPase Li cell | HTT ATP protect | IMPase cell inh | PNC assembly inh
N/C(COc1cc(Cl)cc(Cl)c1)=N\O | -16%[9.22 µM] | 7% | . | 0%[10 µM] | . | .
O=C1c2cccc3c(Nc4ccccc4Cl)c([N+](=O)[O-])cc(c23)C(=O)N1CCO | 10µM* | -19%[46.1 µM] | 18%[38.3 µM] | -74% | 0 | -10
CC(=O)Nc1ccc2nc(-c3cccnc3)[nH]c2c1 | 0% | 4%[46.1 µM] | 0% | -11%[10 µM] | -16 | -100*
CC1=NN(c2cccc(C(=O)O)c2)C(=O)/C1=C\C=C/c1ccccc1 | ? | 7.9µM* | 27% | -20% | . | .
O=C(C1CCC(CNS(=O)(=O)c2cccc3nsnc23)CC1)N1CC=C(c2ccccc2)CC1 (stereo not drawn) | 8.9µM* | -29%[46.1 µM] | 15%[38.3 µM] | -36% | 18 | 10
Cc1cc2cc3c(cc2nc1SCC(=O)N1c2ccccc2CC1C)OCO3 (stereo not drawn) | -21% | ? | 11% | 34%[10 µM] | -7 | -100*
O=C1c2ccccc2C(Nc2ccc(S(=O)(=O)N3CCCCCC3)cc2)N1c1ccccn1 (stereo not drawn) | 2% | -6%[46.1 µM] | 3%[38.3 µM] | -37% | 3 | -93*
N/C(=N\OC(=O)C(c1ccccc1)c1ccccc1)c1cccnc1 | 0.71µM* | -26%[46.1 µM] | 6%[38.3 µM] | 12% | 0 | 8
CC(=O)Nc1nc(-c2ccc([N+](=O)[O-])cc2)cs1 | -16% | -5% | -2% | -20% | . | .
CCOC(=O)c1c(NS(=O)(=O)c2cccc(OC)c2)sc2c1CCC2 | -6% | ? | 20%[38.3 µM] | 14µM* | 15 | ?
CC(=O)NC(C)c1nc2ccccc2n1C(C)C (stereo not drawn) | 10% | 3% | 4% | 11%[10 µM] | 2 | -119*
CC(C)(C)c1ccccc1NC(=O)CSc1nc(-c2cccs2)cc(C(F)(F)F)n1 | . | . | . | . | -10 | .
Cc1cc(NC(=O)c2cc(-c3ccccn3)nc3ccccc23)no1 | 7% | -8%[46.1 µM] | -12%[38.3 µM] | -20%[0.074 µM] | 3 | -3
CCOC(=O)c1nnc(-c2ccc(C)cc2)nc1Oc1ccccc1Cl | 22µM* | -27%[46.1 µM] | 2%[38.3 µM] | . | -12[1.84 µM] | -23
Cn1c(CS(=O)Cc2c(Cl)cccc2Cl)nnc1SCc1c(Cl)cccc1Cl (stereo not drawn) | 9% | -8%[46.1 µM] | 12%[38.3 µM] | 0%[10 µM] | -3[1.84 µM] | 9
COc1ccc(-c2nc3ccccc3s2)cc1O | 4% | ? | -7%[38.3 µM] | -142%[0.074 µM] | -8 | -90*
O=C(O)CCCC(=O)N1CCN(c2cccc(Cl)c2)CC1 | -8% | -3%[46.1 µM] | -12%[38.3 µM] | -18% | -5 | -99*
O=C(CCCc1cccs1)Nc1nc2c(s1)CCCC2 | 0.028µM* | 11%[46.1 µM] | 14%[38.3 µM] | . | 18 | -23
C[n+]1c2n(c3ccccc31)N=C(c1ccc(-c3ccccc3)cc1)CS2 | ? | 46% | 25% | -52%[10 µM] | . | .
C[C@H]1OC(OC2C(O)[C@@H](O)C(OC3C(O)[C@@H](O)C(O)O[C@@H]3CO)O[C@@H]2CO)[C@H](O)C(O)C1N[C@H]1C=C(CO)[C@@H](O)[C@H](O)C1O (stereo partly drawn) | -8% | . | -11% | 25% | . | .
O=c1c2ccccc2sn1-c1cc(S(=O)(=O)N2CCOCC2)ccc1N1CCCC1 | 3% | -27%[46.1 µM] | 42%[38.3 µM] | -123% | 7 | -108*
CN1C(=O)CC[C@@H]1c1cccnc1 | . | . | 2% | 10% | -2[20.6 µM] | .
COc1cc2c(cc1OC)C1(Nc3c-2c(C)nn3-c2ccccc2)C(=O)Nc2ccccc21 (stereo not drawn) | -5% | -29%[46.1 µM] | 23%[38.3 µM] | 3.5µM* | 0 | -7
CCCCNC(=O)Cc1c(O)c2ccccc2[nH]c1=O | -17% | -11%[46.1 µM] | 30%[38.3 µM] | -11% | 6 | -112*
Cc1nc(NC(=O)c2ccc(F)cc2)sc1C(=O)Nc1ccc2c(c1)CCC2 | -4% | -12%[46.1 µM] | 22µM* | -19% | -4 | ?
SMILES | HTT aggregate | NPSR antag | IMPase Li cell | HTT ATP protect | IMPase cell inh | PNC assembly inh
O=C1c2cccc([N+](=O)[O-])c2C(=O)N1CCO | 1% | 5% | -9% | -20% | . | .
O=C(COC(=O)CCCN1C(=O)c2ccccc2C1=O)Nc1ncc(Cl)cc1Cl | -27% | -23%[46.1 µM] | -7%[38.3 µM] | 4%[10 µM] | 5 | -100*
CC(=O)Nc1nonc1-c1nc2ccccc2n1Cc1nnc(C)o1 | 15% | -8%[46.1 µM] | 7%[38.3 µM] | -3% | 2 | -87*
COc1cccc(/C=C/C(=O)OCC(=O)NCCc2ccccc2)c1 | ? | 4% | -8% | -30% | . | .
CS(=O)(=O)N1CCC(C(=O)N2CCN(C(c3ccccc3)c3ccccc3)CC2)CC1 | 6% | -19% | 22% | 6%[10 µM] | . | .
COc1ccc(NCc2nc3ccccc3n2CCOc2ccc(C)cc2)cc1 | ? | -12% | 15% | . | . | -113*
CC1=NOC(=O)/C1=C\c1ccc(-c2ccccc2Br)o1 | -3% | 10µM* | 7.1µM* | -39% | . | .
CC(C)=CCC1C(=O)N(c2ccccc2)N(c2ccccc2)C1=O | 20% | . | . | 73% | . | .
COc1ccc(C(=O)CSc2nc(SC)ns2)cc1OC | -24% | -19%[46.1 µM] | 0%[38.3 µM] | -3%[0.074 µM] | 1 | -21
O=c1[nH]c(=O)n([C@@H]2C[C@H](O)[C@H](CO)O2)cc1C(F)(F)F | . | . | 5% | -32%[40.3 µM] | 2[20.6 µM] | .
O=C(C[n+]1cc(-c2ccccc2)n2c1CCCCC2)c1ccc(Br)cc1 | 7%[9.22 µM] | -42% | 9% | 10%[10 µM] | . | .
Cc1ccc(NC(=O)c2ccccc2NC(=O)Cc2ccccc2)cc1 | -19% | -5% | 6% | 0%[10 µM] | . | ?
Cc1cc(Br)ccc1SCC(=O)OCC(=O)c1c(N)n(C)c(=O)n(C)c1=O | 8%[9.22 µM] | -12% | . | 8%[10 µM] | . | .
Cc1ccc(S(=O)(=O)N2CCN(CC(=O)N/N=C\c3ccncc3)CC2)cc1 | -1%[9.22 µM] | 48% | . | -7%[10 µM] | . | .
FC(F)(F)c1cnc(NNC(=S)Nc2ccc(Cl)cc2)c(Cl)c1 | 11µM* | -35% | 7% | 7%[10 µM] | . | ?
COc1ccc(C(=O)Oc2ccc(F)cc2C(=O)/C=C/c2ccc(OC)c(OC)c2)cc1 | 6% | 1% | 16% | 18%[10 µM] | . | 110
O=C1CC(c2ccccc2)Cc2nc3nc(C(F)(F)F)nn3cc21 (stereo not drawn) | 13µM* | 15%[46.1 µM] | 29%[38.3 µM] | -7% | 7 | ?
O=C(c1cnccn1)N1CCC2(CCCN(c3ccccn3)C2)CC1 | . | . | 14% | 4% | . | .
CC(=O)c1sc(NC(=O)C(C)C)nc1C | -9% | 29%[46.1 µM] | 11µM* | 27% | ? | 29
COc1ccc(C2=NOC(C(=O)Nc3cccnc3)C2)cc1 (stereo not drawn) | -11% | -4%[46.1 µM] | 28%[38.3 µM] | 9% | 7 | -102*
O=C(Nc1cccc2c1C(=O)NC2=O)c1ccc(S(=O)(=O)N2CCCC2)cc1 | -20% | 10%[46.1 µM] | -1%[38.3 µM] | -1% | -8 | -111*
